Source: PubChem BioAssay (NCI)
The panel holds about 79,000 compounds, 15% with a hit somewhere; the sample as a whole holds those more often. Active and inactive are the calls of the source. Rule as the data show it: active = growth inhibition above about 70%; inactive = the rest.

Tests used:
[1] = NCI Yeast Anticancer Drug Screen. Data for the rad52 strain (AID 147);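 also: 0% = growth of vehicle-treated control cultures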; conditions: S. cerevisiae rad52 mutant growth inhibition, hits give high values
Summary of the method: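 Measured: yeast growth inhibition. System: strain with a defined DNA damage repair alteration. Reference: vehicle-treated control cultures.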

[2] = NCI Yeast Anticancer Drug Screen. Data for the wt1 strain (AID 149);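 also: 0% = growth of vehicle-treated wt1 cultures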; conditions: S. cerevisiae wt1 strain (SPY 50644) growth inhibition, hits give high values
Summary of the method: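 The wt1 strain was treated with compounds, and growth was compared with vehicle-treated cultures to give inhibition.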

[3] = NCI Yeast Anticancer Drug Screen. Data for the rad50EPP+ strain (AID 151);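 also: 0% = growth of vehicle-treated control cultures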; conditions: S. cerevisiae rad50 mutant strain, hits give high values
Summary of the method: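 One strain with a rad50 alteration (rad50EPP+) was compound-treated, its growth then compared to that of vehicle controls.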

[4] = NCI Yeast Anticancer Drug Screen. Data for the mgt1 strain (AID 153); conditions: S. cerevisiae mgt1 mutant growth inhibition, hits give high values
Summary of the method: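 After exposure of the mgt1 yeast mutant to compound, growth was measured and reported as inhibition compared with vehicle controls.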

[5] = NCI Yeast Anticancer Drug Screen. Data for the rad50 strain (AID 155);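 also: 0% = growth of vehicle-only cultures of the same strain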; conditions: S. cerevisiae rad50 strain growth inhibition, hits give high values
Summary of the method: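 Cells are treated with compound, grown, and their growth is then scored against vehicle-only cultures of the same repair-deficient yeast strain.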

[6] = NCI Yeast Anticancer Drug Screen. Data for the mec2-1 strain (AID 157); conditions: S. cerevisiae mec2-1 strain, hits give high values
Summary of the method: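 Test agents were screened against the mec2-1 yeast strain, with defined DNA repair or cell cycle alteration. Growth was scored as inhibition against vehicle-only controls.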

[7] = NCI Yeast Anticancer Drug Screen. Data for the rad14 strain (AID 159);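 also: 0% = growth of vehicle-treated control cultures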; conditions: S. cerevisiae rad14 strain growth inhibition, hits give high values
Summary of the method: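 Readout: yeast growth inhibition, referenced to vehicle-only cultures. Strain bears a defined alteration in DNA damage repair.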

[8] = NCI Yeast Anticancer Drug Screen. Data for the sgs1 mgt1 strain (AID 161);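 also: 0% = growth of cultures given vehicle only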; conditions: S. cerevisiae sgs1 mgt1 strain, hits give high values
Summary of the method: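 Mutant yeast exposed to compound; growth scored against vehicle-only wells.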

[9] = NCI Yeast Anticancer Drug Screen. Data for the CLN2oe strain (AID 163);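 also: 0% = growth of vehicle-only control cultures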; conditions: S. cerevisiae CLN2oe strain, hits give high values
Summary of the method: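 Here, growth inhibition in a cell-cycle-altered yeast strain after compound exposure was quantified against vehicle control growth.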

[10] = NCI Yeast Anticancer Drug Screen. Data for the cln2 rad14 strain (AID 165);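 also: 0% = growth equal to vehicle treated cultures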; conditions: S. cerevisiae cln2 rad14 strain, hits give high values
Summary of the method: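 Growth of compound-exposed yeast (cln2 rad14 genotype) measured and expressed as inhibition relative to vehicle.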

[11] = NCI Yeast Anticancer Drug Screen. Data for the bub3 strain (AID 167); conditions: S. cerevisiae bub3 mutant strain, hits give high values
Summary of the method: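 Part of a panel of yeast mutants defective in DNA damage repair or cell cycle regulation. Each strain is grown with compound, and inhibition is calculated relative to solvent-treated cultures.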

[12] = NCI Yeast Anticancer Drug Screen. Data for the wt2 strain (AID 169);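 also: 0% = growth of vehicle-treated yeast cultures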; conditions: S. cerevisiae wt2 strain growth inhibition, hits give high values
Summary of the method: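 Genetically defined yeast strains from a DNA-repair/cell-cycle panel were used. Compound-exposed yeast growth was measured, and the inhibition was calculated relative to vehicle treatment.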

[13] = NCI Yeast Anticancer Drug Screen. Data for the mlh1 strain (AID 171);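 also: 0% = growth of vehicle-treated control cultures of the same strain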; conditions: S. cerevisiae mlh1 strain growth inhibition, hits give high values
Summary of the method: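 Here the genetically defined yeast mutant is grown with each compound, and the extent to which its growth falls below that of vehicle-exposed cells is reported.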

[14] = NCI Yeast Anticancer Drug Screen. Data for the sgs1 strain (AID 173);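 also: 0% = growth of vehicle-only control cultures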; conditions: S. cerevisiae sgs1 mutant, hits give high values
Summary of the method: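 Relative growth inhibition, referenced to vehicle, was determined in a yeast strain with a defined alteration affecting DNA damage repair or cell cycle control after compound exposure.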

[15] = NCI Yeast Anticancer Drug Screen. Data for the mlh1 rad18 strain (AID 175); conditions: S. cerevisiae mlh1 rad18 strain growth inhibition, hits give high values
Summary of the method: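 In this whole-cell yeast screen, a strain with altered DNA damage repair is challenged with compound, and its growth is measured against matched vehicle-treated controls.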

[16] = NCI Yeast Anticancer Drug Screen. Data for the rad18 strain (AID 177); conditions: S. cerevisiae rad18 mutant growth inhibition, hits give high values
Summary of the method: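 Screen uses a yeast strain with a defined lesion in DNA damage repair; compound effect is read as loss of growth compared to untreated vehicle cultures.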

[17] = at 5.0 µM (retest, dose inferred, filed as 0.5)
[18] = at 50.0 µM (retest, dose inferred, filed as 5.0)

Measured: growth inhibition

COc1ccc(/C=C2\SC(=S)N(/C=C3\C(=O)N(c4ccccc4)N=C3C)C2=O)cc1OC
active: [1]; at 100.0 µM 77% | [2]; at 100.0 µM 76% | [4]; at 33.0 µM 79% | [4]; at 100.0 µM 89% | [5]; at 100.0 µM 71% | [6]; at 50.0 µM 73.2% | [6]; at 100.0 µM 80% | [7]; at 100.0 µM 74% | [8]; [18] 83% | [8]; at 50.0 µM 79.2% | [9]; at 100.0 µM 71% | [12]; at 33.0 µM 82% | [12]; at 100.0 µM 89% | [13]; at 33.0 µM 81% | [13]; at 100.0 µM 88% | [14]; at 33.0 µM 86% | [14]; at 100.0 µM 90% | [15]; at 50.0 µM 76.2% | [16]; at 100.0 µM 74%
inactive: [1]; at 1.2 µM 3% | [1]; at 3.7 µM 8% | [1]; at 11.0 µM 25% | [1]; at 33.0 µM 64% | [2]; at 1.2 µM 3% | [2]; at 3.7 µM 5% | [2]; at 11.0 µM 11% | [2]; at 33.0 µM 48% | [3]; at 1.2 µM -1% | [3]; at 3.7 µM 6% | [3]; at 11.0 µM 24% | [3]; at 33.0 µM 55% | [3]; at 100.0 µM 58% | [4]; at 1.2 µM 1% | [4]; at 3.7 µM 3% | [4]; at 11.0 µM 27% | [5]; at 1.2 µM -5% | [5]; at 3.7 µM -10% | [5]; [17] 5% | [5]; at 11.0 µM 9% | [5]; at 33.0 µM 61% | [5]; [18] 51% | [5]; at 50.0 µM 63.4% | [6]; at 1.2 µM 3% | [6]; at 3.7 µM 4% | [6]; [17] -7% | [6]; at 11.0 µM 18% | [6]; at 33.0 µM 65% | [6]; [18] 52% | [7]; at 1.2 µM 3% | [7]; at 3.7 µM 4% | [7]; at 11.0 µM 26% | [7]; at 33.0 µM 66% | [8]; [17] -4% | [9]; at 1.2 µM -18% | [9]; at 3.7 µM -9% | [9]; at 11.0 µM 3% | [9]; at 33.0 µM 58% | [10]; [17] -5% | [10]; [18] 61% | [10]; at 50.0 µM 50.8% | [11]; at 1.2 µM -2% | [11]; at 3.7 µM 0% | [11]; [17] 5% | [11]; at 11.0 µM 11% | [11]; at 33.0 µM 42% | [11]; [18] 17% | [11]; at 50.0 µM 67.6% | [11]; at 100.0 µM 65% | [12]; at 1.2 µM -2% | [12]; at 3.7 µM 2% | [12]; at 11.0 µM 26% | [13]; at 1.2 µM 0% | [13]; at 3.7 µM 3% | [13]; at 11.0 µM 25% | [14]; at 1.2 µM 4% | [14]; at 3.7 µM 15% | [14]; at 11.0 µM 42% | [15]; [17] 7% | [15]; [18] 67% | [16]; at 1.2 µM 5% | [16]; at 3.7 µM 17% | [16]; at 11.0 µM 37% | [16]; at 33.0 µM 68%

CSc1nc(-c2ccccc2)nc(=[N+]2CCOCC2)s1
inactive: [1]; at 1.2 µM 17% | [1]; at 3.7 µM 52% | [2]; at 1.2 µM 5% | [2]; at 3.7 µM 11% | [2]; at 11.0 µM 23% | [2]; at 33.0 µM 56% | [3]; at 1.2 µM 27% | [3]; at 3.7 µM 56% | [4]; at 1.2 µM 3% | [4]; at 3.7 µM 11% | [4]; at 11.0 µM 31% | [5]; at 1.2 µM 13% | [5]; at 3.7 µM 37% | [6]; at 1.2 µM 1% | [6]; at 3.7 µM 8% | [6]; [17] 18% | [6]; at 11.0 µM 32% | [6]; [18] 18% | [7]; at 1.2 µM 4% | [7]; at 3.7 µM 9% | [7]; at 11.0 µM 25% | [8]; [17] 44% | [8]; [18] 44% | [9]; at 1.2 µM -4% | [9]; at 3.7 µM 6% | [9]; at 11.0 µM 21% | [10]; [17] 14% | [10]; [18] 14% | [10]; at 50.0 µM 64.1% | [11]; at 1.2 µM -8% | [11]; at 3.7 µM -3% | [11]; [17] 21% | [11]; at 11.0 µM 32% | [11]; [18] 21% | [12]; at 1.2 µM 6% | [12]; at 3.7 µM 15% | [12]; at 11.0 µM 37% | [13]; at 1.2 µM -1% | [13]; at 3.7 µM 10% | [13]; at 11.0 µM 35% | [14]; at 1.2 µM 10% | [14]; at 3.7 µM 31% | [15]; [17] 35% | [15]; [18] 35% | [16]; at 1.2 µM 16% | [16]; at 3.7 µM 50%
active: [1]; at 11.0 µM 83% | [1]; at 33.0 µM 97% | [1]; at 100.0 µM 98% | [2]; at 100.0 µM 93% | [3]; at 11.0 µM 77% | [3]; at 33.0 µM 89% | [3]; at 100.0 µM 93% | [4]; at 33.0 µM 87% | [4]; at 100.0 µM 98% | [5]; [17] 74% | [5]; at 11.0 µM 79% | [5]; at 33.0 µM 94% | [5]; [18] 74% | [5]; at 50.0 µM 88.8% | [5]; at 100.0 µM 98% | [6]; at 33.0 µM 73% | [6]; at 50.0 µM 73.5% | [6]; at 100.0 µM 98% | [7]; at 33.0 µM 78% | [7]; at 100.0 µM 99% | [8]; at 50.0 µM 86.4% | [9]; at 33.0 µM 77% | [9]; at 100.0 µM 96% | [11]; at 33.0 µM 82% | [11]; at 50.0 µM 81.6% | [11]; at 100.0 µM 96% | [12]; at 33.0 µM 81% | [12]; at 100.0 µM 97% | [13]; at 33.0 µM 76% | [13]; at 100.0 µM 98% | [14]; at 11.0 µM 72% | [14]; at 33.0 µM 94% | [14]; at 100.0 µM 98% | [15]; at 50.0 µM 82.2% | [16]; at 11.0 µM 86% | [16]; at 33.0 µM 94% | [16]; at 100.0 µM 98%
